Assay results reported in PubChem BioAssay (NCI).
Compounds without any hit were thinned out: in the full panel of roughly 83,000, 20% have a hit.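 Method: cells in 96-well plates; compound added at one concentration; 48 h incubation; percent growth measured; values under 10 scored active.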 A number with no mark means an inactive call. Active and inactive are the calls of the source.

Each compound was assayed on RXF 393 renal (assay: NCI-60 one-dose screen, 48 h (100 = growth as untreated, 0 = no growth, -100 = all killed)). Conditions: 10 µM unless noted.

Structure (SMILES) | growth [%]
N#C/C(=C\c1ccc(Br)cc1)c1cc2ccccc2[nH]1 | 115
COc1ccc(C2=C/C(=C\c3ccc(Cl)cc3)C(=O)N2/N=C/c2ccc(Cl)cc2)cc1 | 99.3
CC(O)c1ncc(/C=C2\SC(=S)N(Cc3ccccc3)C2=O)s1 (stereo not drawn) | 102

These compounds were tested on SF-268 CNS in the same assay as above. Conditions: 10 µM unless noted.

Structure (SMILES) | growth
C=CCn1c(SCC(=O)Nc2ccc(C(=O)/C=C/c3ccc(OC)cc3)cc2)nnc1-c1ccccc1 | 80.9%
COc1cc2ncnc(Nc3ccc(F)c(Cl)c3)c2cc1OCC(=O)N1CCN(c2ccc(F)cc2)CC1 | 79.5%
Cc1ccc2nc(Cl)c(Cn3nnnc3SCc3ccccc3)cc2c1 | 93.9%
CN1CCN(CCOc2ccc(-c3cnc4c(-c5ccc(C(F)(F)F)cc5)cnn4c3)cc2)CC1 | 48.7%
C/C(C=O)=C\c1ccc2c(c1)OCO2 | 110%
Cc1ccc(O)c(NC(=O)c2ccc(CNc3ccnc(C(F)(F)F)c3)cc2)c1 | 79.9%
O=C1/C(=C/c2ccc(C(F)(F)F)cc2)COc2ccc(O)c(O)c21 | -0.987% (active)
O=C(N/N=C/c1ccc(O)cc1O)c1ccc(Nc2ccnc(C(F)(F)F)c2)cc1 | 41.1%
O=c1[nH]c(-c2ccc(Cl)cc2)cn1-c1ccc(-n2cc(-c3ccc(Cl)cc3)[nH]c2=O)cc1 | 109%
CC1O[C@@H]2C[C@@](O)([C@H]1O)n1c3ccccc3c3c4c(c5c6ccccc6n2c5c31)C(=O)NC4=O (stereo partly drawn) | 49.8%
COC1=CC(c2ccc[nH]2)=N/C1=C\c1[nH]c(C)c(CC(=O)OCc2ccccc2)c1C | 9.87% (active)
NC(=O)c1ccc(NC(=O)c2oc3ccccc3c2-c2cnn(-c3ccccc3)c2)cc1 | 27.4% [50 µM]
CCOC(=O)N1CCN(S(=O)(=O)c2oc(-c3ccc(Cl)cc3)nc2C#N)CC1 | 109%
Cc1nn(-c2ccccc2)c(N2CCCCC2)c1/C=N/NC(=O)Cn1c(=O)sc2ccccc21 | 79.2%
CN(C)c1ccc(C(=NO)c2ccc(N(C)C)cc2)cc1 | 50.6%
Clc1ccc(-c2nc(-c3c[nH]c4ncccc34)cs2)cc1 | 40.9% [100 µM]
COc1ccc(C(c2cc(OC)c(OC)c(OC)c2)N2CCCC2)cc1 (stereo not drawn) | 84.3%
COc1cccc(C(=O)OCC(O)C(=O)NC23CC4CC(CC(C4)C2)C3)c1 (stereo not drawn) | 102%
C=CC(=O)N1CCN(c2ccc3cccc(NC(=O)c4cnc(C)cn4)c3n2)CC1 | 37.6%
CCOC(=O)c1c(C)c2c(n1C)CSc1cc(S(=O)(=O)c3ccccc3)c(=O)[nH]c1-2 | 40.5% [100 µM]

Structure (SMILES) | growth
CCCCCCCCNc1cc2c3c(c1)CCCN3CCC2 | 18.3%
COc1ccc(OC)c(-c2cn3nc(-c4c[nH]c5ccc(Br)cc45)sc3n2)c1 | 18.3%
CS(=O)(=O)Nc1cc(-c2ccc3ncnc(Nc4ccc5c(cnn5Cc5cccnc5)c4)c3c2)cnc1Cl | 27.9%
C=CCN=C(N)SCCCCCCSC(N)=NCC=C | 95%
COc1cc(C2C3=C(COC3=O)N(CCO)c3cc4c(cc32)OCCO4)cc(OC)c1OC (stereo not drawn) | 26.8%
COc1ccc2[nH]cc(-c3nc(-c4cn(C)c5ccncc45)cs3)c2c1 | 87.1%
COc1cccc(NC(=O)c2cccc(C3CCc4c(cc(OC)c(OC)c4OC)O3)c2)c1 (stereo not drawn) | 91.2%
Cn1c(O)c(C(/C=C/c2ccccc2)=Nc2ccccc2N)c(=O)n(C)c1=O | 114%
CC1=C(C(=O)n2c3ccccc3c3ccccc32)C(c2cccc([N+](=O)[O-])c2)C(C(=O)n2c3ccccc3c3ccccc32)=C(C)N1 | 89.3%
O=C(O)c1cn(C2CC2)c2cc(N3CCN(C(=O)N/N=C/c4ccccc4)CC3)c(F)cc2c1=O | 96.8%
CC1(C)CCC(S(=O)(=O)c2ccc3c(c2)/C(=N\O)c2cc(S(=O)(=O)N4CCN(c5ccc(F)cc5O)CC4)ccc2-3)CC1 | -54.4% (active)
Cc1ccc(C)n1/C=C/n1c(C)ccc1C | 143%
CCOC(=O)C(=Cc1cccc(C#N)c1)C(=O)OCC | 64.1%
COc1cc(-c2nc(NC(C)=O)sc2-c2ccnc(NCCNS(=O)(=O)c3ccccc3)n2)ccc1Cl | 38.4%
CCN1CCN(CC(=O)Nc2nc3ccc(NCc4ccc(Br)cc4)cc3s2)CC1 | 72.1%
C/C(=N\Nc1nc(C)cs1)c1cc2ccccc2o1 | 97.9%
COc1ccccc1-n1c(-c2cc(O)ccc2C)cn2c3c(=O)[nH]c(=O)n(C)c3nc12 | 60.3%
N#C/C(=C\c1ccc(Br)cc1)c1cc2ccccc2[nH]1 | 102%
COc1ccc(C2=C/C(=C\c3ccc(Cl)cc3)C(=O)N2/N=C/c2ccc(Cl)cc2)cc1 | 92.6%
CC(O)c1ncc(/C=C2\SC(=S)N(Cc3ccccc3)C2=O)s1 (stereo not drawn) | 89.8%
